The source of these data is PubChem BioAssay AID1508600 (Functional Genomics Laboratory (NCATS/FGL), 2020).

Among all 53,000 sequences or so, about 3,700 (7%) were called active. The full list was thinned out, with actives kept by preference. Unmarked numbers belong to inactive results.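 Rule for the calls: active = gene knockdowns whose robust z-score for IL-1 alpha signal is at least 2 or at most -2, so actives lie on both sides; inactive = the rest.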

A short description of the experiment: Components of the Cytosolic LPS Sensing Pathway: Gene Identification via Genome-wide siRNA Screen.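 Note: robust z of the log signal after scaling to non-targeting control siRNA wells of the plate.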 The following applies: RAW264.7 macrophages, IL-1a HTRF, actives lie on both sides, screened at 100 nM (by protocol), cells primed 5 h with Pam3CSK4 first. In a few lines: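 Cells (RAW264.7, 1×10^4 per well) were transfected with siRNA at 100 nM and cultured 48h at 37 degrees C. Pam3CSK4 was added for 5 hours; LipidA transfection followed for 24 hour. IL-1a was then measured by HTRF.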
(TR-FRET usually uses a lanthanide donor and a delayed reading to cut background.)
Consider GCAUUUCACCUGGAGCCUUTT against Zfp108, for which the z-score is -1.11.
The same measure for GGUGCCUCAGAGUAAAUAUTT against Cdk2ap1: -0.895; for GUCUUUCCCUAAAAACAGCTT against Vmn1r47: -1.28.
Regarding GCAGGUCUAAUAAUGGUCATT against Syt12, the z-score was -0.536.
As for GGACUUACCUUUAACCAACTT against Slc30a4, the z-score is 0.42.
As to GGCUUUUAUAGCUAAGGUUTT against Spc25, the z-score was -2.18 (active).
Take GGAGCGAUUUGCUGGUGUGTT against Rps16: the z-score was 1.19.
The same measure for GGCAGCUGGAAAGACAAAATT against Snca: 1.19.
For the sequence GGUUGUAAUAGCCUUAGCCTT against Rassf8, the z-score is -2.87 (active).
The same measure for GGUGAAAAGAUGCAGGUGATT against Atp1a3: -1.1; for CGUUUAAAGACUAGCAAGATT against Tab1: 0.0468; for GCAAAGUCCAGUGAACAACTT against Gtse1: -1.15.
CGUGUAUCGUUGUCUGAAUTT against Donson: the z-score was 2.75 (active).
Take GGCUAAUUCUCAAAGAGAUTT against Dnttip2: the z-score was -1.87.
The result for GGCACGAGCUCUCAUCUUUTT against Slc27a4 reads -0.752; that for CGGAAUGAUUCUGACUAAUTT against Mmp7, 0.546.
The same measure for CGGAACAUGGAGUUUAAGCTT against Slfnl1: 2.3 (active); for GGCAUGGAGAGAAGAAAAGTT against Rassf7: -0.433; for GGUAUUAUGACCAGAUUAUTT against Plxnb3: 0.736.
On to GGUGAAGUUGAAUGGAAGUTT against Crebzf, for which the z-score was -0.9.
The result for “GGAUCAGUACCCGUAUUUGTT against Plin2” reads -2.38 (active); that for GGUCAUCGAAUCUGGAGUATT against Pyroxd1, -0.282.
Consider GGUUUUGUCACCAUAGCCATT against 3110040N11Rik, for which the z-score was -0.762.
Consider CCAAGCCUAAUAAAAUUCCTT against Lsr, for which the z-score is 0.867.
The same measure for GGACACUUUCUCAUAUCAUTT against Abca9: 2.06 (active).
The same measure for GGAACUCCUGACUCUCAGATT against Htra2: -1.19.
The result for GGACAAUACGGAGAAAGAUTT against Mdfic reads -0.522; that for GGGAAUCACCCUGAGAAAGTT against Ccndbp1, -0.269.
Regarding CCAGCCUCUUCUAAUACACTT against Preb, the z-score was -0.413.
The same measure for GGGACCAUUCUGAAGAUGATT against Acot7: -1.76; for GGAGACUGCUAUAUUGGCUTT against 1700092C17Rik: -0.147.
Turning to GCUCAACUUACGUUCACUCTT against Vps72, the z-score was -2.53 (active).
The same measure for GGUAAACAUGAUGUCCCUCTT against A630038E17Rik: 0.0317; for GGCUAUCACACAGCAUAGATT against Rdh7: 1.57.
For GCCUUGGUCCUUAAAUAUATT against Slc7a2, the z-score was -0.414.
The result for GCCAAUGGUCACGAACCUATT against Senp5 reads -0.217; that for GGAUGACCUCAUGCUUAUUTT against Prss37, -2.31 (active); that for GGCUAGAGAAAUAGUGUUGTT against Reep1, 0.218.
The result for GAACGUGCAGCUGACAGAGTT against Ppp1ca reads -1.03; that for CCACUUUCAACUUUCCGCATT against Fgd5, -1.94.
The result for GGAACACACCAUCAUCCAGTT against H2-Ea reads 1.29; that for GGAAGCAGCAAAGAAGUUGTT against Olfr1109, 0.918; that for GGGUAAGUAUUGAACUCAUTT against Slc10a1, 1.06.
On to GCGGGAACUUAAAGUUUACTT against Yars, for which the z-score was 3.18 (active).
For GGAUGGAGAGAUAAGAAAATT against Lmntd1, the z-score is -0.572.
The result for GGACCAUGUGGACUUUAGCTT against Sema7a reads -0.522.
The same measure for GCCUCAUUGAAAGGAUCCATT against Mgat5b: -2.32 (active).
The same measure for GGUUUACUGUGAAAAAAGATT against Morc2b: 0.0774; for “CCAAACUUUUGUGGAACAGTT against Galnt9”: 0.0294; for CCAGUACAAAGCCACAAUATT against Rab7: 5.54 (active).
As to GGACUUUGAAAAAGAUGCATT against Fkbp7, the z-score was 1.21.
The result for GAGGGACUGUAAUGUUGACTT against Olfr560 reads 0.0877.
With GGCUGGUGAAAGUCAAGGUTT against Arid4a, the z-score is 0.503.
The same measure for GGUUCUCCAAGGAAAGAGGTT against 2310002L09Rik: 2.8 (active); for CCAACACUGAGCUCAGAAGTT against Igfbp2: -1.34; for CCAUUAACUCUUUGAGUAUTT against Omg: 0.321.
Take GCUAGACCUAAGGAGCAAATT against Axin1: the z-score was 3.59 (active).
The same measure for GGAAGCAAGGAAAAUCAUGTT against Lpo: -0.289; for GCGUGAACGUAUUUGUUACTT against Pcdhgc3: 0.203.
As for GGCACACUUAAGUAAAAGUTT against Kras, the z-score was -0.542.
The same measure for UUUCAAUCUGUAGCUUUCCTT against Krt86: 0.071; for “GGAAGUAGGACUAGCCAUCTT against Akr1c6”: 3.37 (active); for GGAAGAGAAUAGAUCCUAUTT against Zbtb8a: -0.388.
Take GCACUUUAAGAUCAACCGGTT against Bcar3: the z-score is 0.521.
The same measure for GGAAAUUGGGACUCACAUCTT against Trappc13: -0.0912; for GCGGCCUUCGAAGAUAUUCTT against Pnliprp2: -0.144; for “GUCAUGGUAGGGAUUUACATT against Taar4”: -2.83 (active).
GGAAGAUCUGAAGUCAAUCTT against Mvk: the z-score was -1.08.
On to GGUUUGUGACAUUAUCUGCTT against Wrnip1, for which the z-score is 2.36 (active).
